Source: article PMC3218832

What was measured:
Experiment in all cases: protein binding microarray; high values mean tight binding
Details in all cases: dsDNA, one strand shown
[1] = target: RELARELA (p65 homodimer) (Homo sapiens, UniProt Q04206 1-307)
[2] = target: p50p50 homodimer (Homo sapiens, UniProt P19838 7-356)
[3] = target: T1, p52p52 homodimer (Homo sapiens, UniProt Q00653 4-332)
T1 sequence: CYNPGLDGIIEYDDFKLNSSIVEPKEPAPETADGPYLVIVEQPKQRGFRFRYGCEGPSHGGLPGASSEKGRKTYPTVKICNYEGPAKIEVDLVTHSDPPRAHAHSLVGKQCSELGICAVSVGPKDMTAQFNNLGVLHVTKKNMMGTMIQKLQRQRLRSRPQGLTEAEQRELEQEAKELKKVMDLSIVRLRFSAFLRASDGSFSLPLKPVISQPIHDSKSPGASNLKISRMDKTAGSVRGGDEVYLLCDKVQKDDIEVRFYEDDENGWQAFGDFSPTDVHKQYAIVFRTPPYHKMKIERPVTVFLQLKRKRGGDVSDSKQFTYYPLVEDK

[4] = target: RELA (p65) subunit of heterodimer;p50 subunit (Homo sapiens;Homo sapiens, UniProt Q04206;P19838 1-307;7-356)
Chain of RELA (p65) subunit of heterodimer;p50 subunit (Q04206 1-307, chain 1 of 2): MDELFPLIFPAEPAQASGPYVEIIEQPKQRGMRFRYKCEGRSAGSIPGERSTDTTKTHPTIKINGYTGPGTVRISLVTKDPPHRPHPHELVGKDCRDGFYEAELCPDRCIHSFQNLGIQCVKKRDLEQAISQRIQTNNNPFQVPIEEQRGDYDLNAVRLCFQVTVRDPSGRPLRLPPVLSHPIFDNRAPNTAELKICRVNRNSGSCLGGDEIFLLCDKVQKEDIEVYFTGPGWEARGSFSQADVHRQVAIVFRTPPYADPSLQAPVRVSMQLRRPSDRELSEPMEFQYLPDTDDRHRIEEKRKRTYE
Chain of RELA (p65) subunit of heterodimer;p50 subunit (P19838 7-356, chain 2 of 2): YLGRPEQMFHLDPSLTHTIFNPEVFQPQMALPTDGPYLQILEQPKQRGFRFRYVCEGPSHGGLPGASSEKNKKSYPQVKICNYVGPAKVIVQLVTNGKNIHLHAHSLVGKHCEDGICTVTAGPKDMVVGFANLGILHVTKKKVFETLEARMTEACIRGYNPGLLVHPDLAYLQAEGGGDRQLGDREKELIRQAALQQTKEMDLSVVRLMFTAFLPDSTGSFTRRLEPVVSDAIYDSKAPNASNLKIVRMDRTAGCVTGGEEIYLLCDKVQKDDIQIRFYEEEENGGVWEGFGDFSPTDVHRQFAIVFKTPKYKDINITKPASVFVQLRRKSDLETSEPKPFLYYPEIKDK

[5] = target: RELA (p65) subunit of heterodimer;p52 subunit (Homo sapiens;Homo sapiens, UniProt Q04206;Q00653 1-307;4-332)
[6] = target: RELB subunit;p50 subunit (Homo sapiens;Homo sapiens, UniProt Q01201;P19838 120-401;7-356)
[7] = target: T2, RELB subunit;p52 subunit (Homo sapiens;Homo sapiens, UniProt Q01201;Q00653 120-401;4-332)
T2 sequence 1: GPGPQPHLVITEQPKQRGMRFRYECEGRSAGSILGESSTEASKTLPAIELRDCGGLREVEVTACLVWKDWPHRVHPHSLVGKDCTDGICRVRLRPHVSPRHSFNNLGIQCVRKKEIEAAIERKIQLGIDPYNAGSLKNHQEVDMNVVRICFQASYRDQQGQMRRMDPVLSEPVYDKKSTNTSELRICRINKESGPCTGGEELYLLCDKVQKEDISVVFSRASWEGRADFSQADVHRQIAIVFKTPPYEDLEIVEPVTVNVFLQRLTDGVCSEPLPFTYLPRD
T2 sequence 2: T1 sequence

[8] = target: C-Rel subunit;p50 subunit (Homo sapiens;Homo sapiens, UniProt Q04864;P19838 1-285;7-356)
[9] = target: T3, C-Rel subunit;p52 subunit (Homo sapiens;Homo sapiens, UniProt Q04864;Q00653 1-285;4-332)
T3 sequence 1: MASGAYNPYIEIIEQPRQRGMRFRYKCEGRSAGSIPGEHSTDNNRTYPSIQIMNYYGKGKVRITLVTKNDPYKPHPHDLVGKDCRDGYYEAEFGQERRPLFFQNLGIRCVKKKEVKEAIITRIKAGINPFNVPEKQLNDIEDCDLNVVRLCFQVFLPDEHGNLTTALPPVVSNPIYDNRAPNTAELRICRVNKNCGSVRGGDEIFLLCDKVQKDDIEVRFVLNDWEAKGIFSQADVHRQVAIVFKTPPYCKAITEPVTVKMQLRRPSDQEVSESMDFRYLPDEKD
T3 sequence 2: T1 sequence

Chain of p50p50 homodimer (P19838 7-356): as the sequence (P19838 7-356, chain 2 of 2) above
Chain of RELARELA (p65 homodimer) (Q04206 1-307): as the sequence (Q04206 1-307, chain 1 of 2) above

Sequence	binding signal [1] [z-score]	binding signal [2] [z-score]	binding signal [3] [z-score]	binding signal [4] [z-score]	binding signal [5] [z-score]	binding signal [6] [z-score]	binding signal [7] [z-score]	binding signal [8] [z-score]	binding signal [9] [z-score]
AGAATGTTCCT	0.037	-1.47	-0.491	-0.64	-0.735	-0.963	-0.948	-1.17	-0.63
GAAGGGCTCCC	-1.08	-1.07	-0.651	-0.8	-0.916	-0.771	-0.771	-1.05	-0.778
CGAGGCACCCT	-1.09	-1.16	-0.572	-1.04	-0.854	-0.726	-0.72	-0.919	-1.01
CGGAAGCTCCT	-0.12	-1.95	-0.752	-1.05	-1.08	-1.17	-1.2	-1.46	-0.785
GGATTGTTCCC	0.75	-0.265	-0.233	-0.0316	-0.0574	-0.257	-0.307	0.0336	0.152
CAGATGACCCC	-0.4	-0.382	-0.355	-0.422	-0.386	-0.204	-0.302	-0.754	-0.39
GAGTATCCCCT	0.0376	1.26	1.26	1.29	1.26	1.28	1.35	0.928	0.943
GAATTATTCCC	1.89	0.532	0.423	0.97	0.744	0.44	0.413	1.16	0.686
GAAAGGTTCCC	0.328	-0.486	-0.241	-0.184	-0.334	-0.203	-0.316	-0.141	-0.167
CGGGGTCTCCT	-0.0145	0.0717	0.00961	-0.308	-0.191	-0.332	-0.207	-0.336	0.0688
CAGGAAACCCC	2.37	1.03	1.38	1.38	1.31	0.925	1.39	1.04	1.76
AGATGTTTCCC	1.63	0.332	0.359	0.89	0.674	0.348	0.51	1.05	0.783
GAAGGGACCCC	-0.812	0.244	0.629	-0.173	0.512	0.268	0.639	-0.159	0.296
AGGAGAACCCT	-0.567	-0.719	-0.426	-0.838	-0.729	-0.652	-0.634	-0.871	-0.624
CAGGAACTCCC	1.07	0.648	0.144	0.636	0.288	0.322	0.116	0.424	0.208
AAGAGTACCCT	-0.409	0.828	0.248	0.398	0.224	0.66	0.374	0.116	0.104
CGAGGCTTCCT	-0.994	-2.47	-0.827	-1.09	-1.19	-1.31	-1.05	-1.49	-1.05
GGAGACGCCCT	-0.954	-1.6	-0.72	-0.832	-0.77	-1.05	-0.933	-1.16	-0.641
AAGTGCCTCCC	-0.0547	-1.21	-0.495	-0.501	-0.793	-0.787	-0.731	-1.1	-0.788
CGGTAGCCCCT	0.0258	0.991	0.543	0.402	0.598	0.503	0.728	0.38	0.45

Sequence	binding signal [1] [z-score]	binding signal [2] [z-score]	binding signal [3] [z-score]	binding signal [4] [z-score]	binding signal [5] [z-score]	binding signal [6] [z-score]	binding signal [7] [z-score]	binding signal [8] [z-score]	binding signal [9] [z-score]
AAAGACTCCCT	-0.338	0.719	0.0106	0.327	0.161	0.395	0.156	-0.0953	0.0126
GGAAAGTTCCC	2.6	0.736	0.736	1.29	1.02	0.762	0.686	0.966	0.929
GGATAATCCCC	1.81	1.26	2.24	2.07	1.79	1.79	1.9	1.51	1.45
CAGATCCCCCT	-0.0668	1.6	1.41	2.39	1.76	2.45	2.37	1.85	1.37
GGGTACTCCCC	1.34	0.682	3.13	1.82	2.75	1.95	1.96	1.45	2.17
GAGTGCTTCCC	0.545	-0.398	-0.0563	-0.232	-0.157	-0.589	-0.383	-0.23	0.0743
GAAATAGTCCC	0.835	1.16	1.31	1.16	0.964	1.38	0.953	0.838	0.853
CGGTACATCCC	0.722	0.342	1.69	0.384	0.93	0.529	0.811	0.0779	0.879
GAGATGATCCT	-0.876	-1.5	-0.697	-0.978	-1.06	-1.27	-1.16	-1.84	-1.11
GAGAAACCCCC	1.35	1.41	2.15	2.14	2	1.98	2.04	1.45	2.14
AGGTGATTCCC	1.45	0.701	3.04	1.59	2.15	1.33	2.11	1.81	2.88
AAAGGAGTCCC	0.141	0.939	0.569	0.732	0.431	0.907	0.607	0.81	0.405
CGGGTTATCCC	1.55	0.247	1.5	0.634	0.988	0.155	0.698	0.306	0.791
AAGTACCTCCT	0.111	0.67	0.0441	0.737	-0.123	0.852	0.227	0.224	-0.202
GGATTAGCCCC	0.514	0.405	0.296	0.431	0.293	0.211	0.414	0.535	0.373
AGGATCTCCCC	0.594	1.02	0.969	1.28	1.04	1.22	0.999	0.853	0.953
AAGGTATTCCT	-0.0185	-0.222	-0.0124	-0.477	-0.138	-0.322	-0.266	-0.255	-0.012
GAATTTGTCCC	1.3	0.832	0.9	1.01	0.944	0.998	0.873	1.27	0.573
AGAGGCCTCCT	-0.539	-1.92	-0.785	-1.08	-1.07	-1.08	-0.973	-1.66	-0.937
CAATGGTTCCT	0.0242	-1.26	-0.536	-0.894	-0.883	-0.727	-0.56	-0.994	-0.857

Sequence	binding signal [1] [z-score]	binding signal [2] [z-score]	binding signal [3] [z-score]	binding signal [4] [z-score]	binding signal [5] [z-score]	binding signal [6] [z-score]	binding signal [7] [z-score]	binding signal [8] [z-score]	binding signal [9] [z-score]
AGGAGCCTCCC	-0.27	-0.831	-0.599	-0.748	-0.852	-0.76	-0.789	-0.995	-0.719
CGGATAATCCT	0.536	-1.31	-0.659	-1.04	-0.831	-1.02	-1.08	-0.945	-0.765
CGGAACACCCT	-0.222	-0.182	-0.238	-0.453	-0.316	-0.373	-0.287	-0.444	-0.317
CAAGGTATCCC	-0.591	-0.9	-0.296	-0.874	-0.575	-0.488	-0.446	-0.834	-0.451
CAGATCGTCCT	-0.0967	-1.22	-0.471	-1	-0.796	-0.842	-0.777	-1.17	-0.663
CAAATTTTCCC	2.86	1.18	1.47	1.48	1.47	1.08	1.27	1.5	1.39
CGGTGGATCCC	0.0568	0.42	2.32	0.748	1.33	0.911	1.38	0.293	1.43
AGAATTGTCCC	0.95	0.906	0.873	0.803	0.85	0.82	0.675	0.87	0.604
GAGATAGTCCT	-0.228	-0.791	-0.575	-0.973	-0.809	-0.986	-0.865	-1.2	-0.764
AGGAGTGTCCC	1.3	0.0859	0.362	0.736	0.372	0.333	0.321	0.586	0.486
CGGTGTCTCCC	-0.108	-0.00286	0.283	0.0635	0.211	-0.121	0.143	-0.0512	0.354
AAGATAATCCT	-0.605	-1.55	-0.666	-1.04	-0.884	-1.14	-0.91	-1.26	-0.848
GAGGTGACCCC	-0.476	-0.386	-0.328	-0.534	-0.428	-0.385	-0.19	-0.788	-0.26
CAGAAAATCCC	1.82	0.978	1.18	0.992	1.13	0.966	1.04	0.902	1.19
CAATTGCTCCC	-0.396	-0.852	-0.46	-0.685	-0.589	-0.487	-0.531	-0.849	-0.604
AAGAATGTCCC	1.27	0.914	0.691	0.927	0.625	0.695	0.54	0.518	0.463
GGAGAAGTCCT	0.391	-0.831	-0.506	-0.525	-0.585	-0.798	-0.864	-0.433	-0.307
CGAGTGACCCT	-1.21	-1.33	-0.545	-0.827	-0.906	-0.855	-0.722	-1.34	-0.744
CGAATGATCCT	-0.807	-1.92	-0.659	-0.966	-0.935	-1.16	-0.928	-1.72	-0.968
